# Most compounds without a hit are left out; they make up all but 4.2% or so of the library.
# ALOX12 inh = blocks human arachidonate 12S-lipoxygenase | purified 12hLO, xylenol orange hydroperoxide absorbance | Potency, µM (titrated, usually from 108 µM), for the others: at the highest dose activity change, negative = inhibition, most hits filed as inhibitors | 580,000 tested, 1.1% active
#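 Hydroperoxide product was detected by ferrous iron/xylenol orange as the 573 to 405 nm absorbance ratio. Arachidonic acid at 40 uM (final) was turned over for 30 min at room temperature by 150 nM human 12hLO, pH 7.0 Hepes buffer, after 15 min compound preincubation.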
# Sfp PPTase inh = inhibitors of Bacillus subtilis Sfp phosphopantetheinyl transferase; Q9F4F7; Biochemical Sfp PPTase activity, qHTS; Potency, µM, for inactives: largest response in the series, negative = inhibition, actives largely listed as inhibitors; 310,000 tested, 3.5% active;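 note: the enzyme is Sfp with the accession as filed and its product quenches rhodamine fluorescence; 0% = enzyme reaction without inhibitor and -100% = no enzyme wells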
#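 Buffer: 50 mM Hepes-Na pH 7.6, 10 mM MgCl2, 0.01% Nonidet P-40, 0.01% BSA. Enzyme 15 nM, pre-exposed to compound 15 min; substrates then added and fluorescence change tracked over 30 min.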
# PLK1 PBD block = blocks phosphopeptide binding to human PLK1 polo-box domain; P53350; Plk1 PBD binding of FITC phosphopeptide, fluorescence polarization; Potency, µM, inactives show max response, negative = inhibition, usual class: inhibitors; 360,000 tested, 2.8% active; note: series mostly up to about 57 µM; nearly all actives have a fitted effect of over 65% in size
# VDR inhibitor = inhibitors of human vitamin D receptor. P11473. VDR-SRC2-3 peptide fluorescence polarization, 2 h. Potency, µM, for the others: max response, negative = inhibition, actives largely listed as inhibitors. 400,000 tested, 0.93% active. AID 504847
# Target sequence (P11473 whole entry, looked up): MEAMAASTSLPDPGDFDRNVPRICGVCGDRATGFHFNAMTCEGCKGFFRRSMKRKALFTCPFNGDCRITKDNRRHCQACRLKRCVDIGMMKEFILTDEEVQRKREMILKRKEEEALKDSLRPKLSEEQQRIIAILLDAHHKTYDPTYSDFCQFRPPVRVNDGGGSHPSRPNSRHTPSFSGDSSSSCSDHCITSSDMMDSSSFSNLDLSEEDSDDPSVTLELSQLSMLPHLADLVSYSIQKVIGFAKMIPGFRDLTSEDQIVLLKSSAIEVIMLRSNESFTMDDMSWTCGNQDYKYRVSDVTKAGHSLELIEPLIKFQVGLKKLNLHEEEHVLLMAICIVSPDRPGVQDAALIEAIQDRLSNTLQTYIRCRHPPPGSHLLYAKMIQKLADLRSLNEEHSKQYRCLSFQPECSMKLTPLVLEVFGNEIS
#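 Compounds are added to VDR with labelled SRC2-3 coactivator peptide and held 2 h at room temperature. Inhibition of the VDR–peptide interaction is then read as a change in fluorescence polarization.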
# * marks the source's active call; other numbers are inactive results; ? = inconclusive; nt = no result given; ! = not active in a repeat; [ ] = dose if it differs, or a comment. Calls come from the whole dose curve; as a rule, active = well fitted curve in the direction sought with a large enough effect; inconclusive = small, poorly fitted or top-dose-only effect, or another doubt; inactive = no such curve, though single readings can be large; an effect the other way counts as inactive or inconclusive. Unless noted, % is set by controls: 0 for no effect and ±100 for the full control effect; potency is the fitted concentration of half-maximal effect.
SMILES,ALOX12 inh,Sfp PPTase inh,PLK1 PBD block,VDR inhibitor
CCOC(=O)c1ccc2ncc(C(=O)OCC)c(Nc3ccc(N4CCOCC4)cc3)c2c1,-14%,50µM*,4%,-2%
N=C1N(/N=C/c2ccccc2)C(=Nc2ccccc2)C(=S)N1c1ccccc1,20%,32µM*,2%,-6%
CCCC(=O)Nc1nc(C)c(-c2csc(Nc3cc(OC)ccc3OC)n2)s1,?,-19%,-6%,-11%
Cc1ccc(S(=O)(=O)N2CCOCCOCCOCCOCCOCC2)cc1,11%,11%,4%,11%
Cc1ccc(NC2=NCCC2)cc1Cl,-1%,-6%,0%,-4%
COc1ccc(C2/C(=C(\O)c3ccc4c(c3)CC(C)O4)C(=O)C(=O)N2Cc2cccnc2)c(OC)c1 (stereo not given),11µM*,-1%,-3%,-2%
COc1ccc(-n2c(CN3CCN(c4ccccc4)CC3)nc3ccc([N+](=O)[O-])cc3c2=O)c(OC)c1,0%,-18%,-10%,7%
Cc1ccc(NC(=O)CSc2nnc3c(n2)[nH]c2ccccc23)cc1,12%,14%,-1%,4%
Cc1cc(C)c2c(CN3CCC(C)CC3)cc(=O)oc2c1,45µM*,3%,-8%,7%
CC(C)c1ccc(C(C)NC(=O)CCCNC(=O)C(C)(C)C)cc1 (stereo not given),-9%,nt,nt,nt
O=C(NCc1cccnc1)c1cccn1-c1ncc(C(F)(F)F)cc1Cl,-1%,12%,30µM*,?
O=C(O)C1=C(CSc2nnnn2CS(=O)(=O)O)CS[C@@H]2[C@H](NC(=O)[C@H](O)c3ccccc3)C(=O)N12,nt,79µM*,nt,40µM*
COc1ccc(S(=O)(=O)N(CC(=O)Nc2cc(C)ccc2OC)Cc2ccccc2)cc1,1%,nt,nt,4%
CCN=c1scc(-c2ccco2)n1/N=C/c1ccc(O)cc1,?,35µM*,-10%,-17%
O=C(NCc1ccccc1)c1cc(C2COCCN2C(=O)CCc2ccccc2)on1 (stereo not given),13%,nt,9%,nt
O=C(O)c1ccc2c(c1)ncn2C1CCCCCC1,-9%,89µM*,-28%,10%
N=c1c2c(ncn1Cc1ccco1)Oc1c(ccc3ccccc13)C2c1ccccc1 (stereo not given),-13%,50µM*,-2%,15%
Cc1cc(NC(=O)CSc2n[nH]c(N)n2)no1,0%,18%,7%,9%
CCc1cc2c(NC(Cc3c[nH]c4ccccc34)C(=O)O)nc(C)nc2s1 (stereo not given),-9%,-7%,-6%,-6%
Cc1cc(C)nc(NCCO)n1,0%,-2%,1%,15%
CCCCC1=CC2=C(c3ccco3)C(=O)C(C)(OC(=O)c3ccc(OC)cc3)C(=O)C2=CN1Cc1ccc(OC)cc1 (stereo not given),nt,71µM*!,nt,nt
O=S1(=O)CC/C(=N\Nc2ccccc2)c2ccsc21,35µM*,-14%,-18%,?
Cn1c(=O)c(=O)n(C)c2cc(N3CCOCC3)c(NS(=O)(=O)c3ccc(Br)cc3)cc21,?,45µM*,-10%,-3%
O=C(c1sc2cccc(F)c2c1Cl)N1CCCCC1,42%,nt,nt,nt
COCCNc1nc(-c2ccc(N(C)C)cc2)nc2ccccc12,?,?,nt,79µM*
SMILES,ALOX12 inh,Sfp PPTase inh,PLK1 PBD block,VDR inhibitor
Cc1ccc(CN2C(=O)N/C(=C\c3ccc(-c4ccc(C(=O)O)cc4C)o3)C2=O)cc1,1%,-27%,?,-25%
COc1ccc(C(=O)NC(=S)N2CCCc3ccccc32)cc1OC,?,?,-29%,-3%
O=C1NN(c2ccc(Br)cc2)C(=O)/C1=C\c1ccc(O)cc1O,40µM*,14%,30µM*,-2%
O=C(/C=C/Nc1ccc(Oc2ccccc2)cc1)c1ccco1,11%,50µM*,-6%,-4%
C[C@H](NC(=O)N1CCn2c1nc1ccccc12)C(=O)NC1CC1,9%,0%,3%,9%
O=C(N/N=C/c1cc(Cl)ccc1O)c1ccncc1,-14%,1%,3.4µM*,?
Cc1ccc(C(C)NC(=O)c2cccnc2)cc1 (stereo not given),?,nt,-7%,2%
COc1cccc(N2CC(C(=O)N3CCC(C(=O)NCCc4ccc(Cl)cc4)C3)NC2=O)c1 (stereo not given),10%,nt,nt,nt
COc1ccc(C[C@@H]2CN3C(=NC[C@@H]3C)N2C[C@H](C)NC(=O)CCC2CCCCC2)cc1,-13%,50µM*,-8%,-5%
Cc1ccc(-n2c(N)c(C(N)=O)sc2=S)c(C)c1,?,20µM*,6.7µM*,89µM*
COc1cccc(C2=Nn3c(nnc3-c3ccccc3C)SC2)c1,nt,63µM*,nt,nt
COc1ccc(Cl)cc1-c1nc(C2CC(=O)N(c3ccc(F)cc3)C2)no1 (stereo not given),1%,nt,nt,nt
CNC(=S)NNS(=O)(=O)c1ccc(OC)cc1OC,19%,25µM*,-4%,-2%
COc1cc(CC2C(=O)Nc3ccccc32)cc(C)c1O (stereo not given),-8%,7%,-17%,-22%
NC1CCc2nn(CC(=O)NCc3ccc4c(c3)OCO4)c(=O)n2CC1 (stereo not given),50µM*,nt,nt,nt
CC(c1ccccc1)C1C(C#N)=C(N)OC2=C1C(=O)CC(C)(C)C2 (stereo not given),-5%,12%,-5%,8%
COC(=O)c1sc(-c2ccc(C(C)(C)C)cc2)cc1NC(=O)c1ccccc1C(=O)O,0%,-2%,21µM*,?
Cc1cc2nc(CSc3ccccc3)cc(=O)n2[nH]1,3%,-15%,21µM*,13%
CCn1ccc(C(=O)Nc2c(C)nn(Cc3c(F)c(F)c(F)c(F)c3F)c2C)n1,-9%,5%,-5%,-8%
Cc1ccc(C(=O)NCC(=O)N(C)Cc2ccccc2C)s1,-1%,nt,-5%,nt
N#CCCN(C(=O)CSc1nc2nc(-c3cccs3)cc(C(F)(F)F)c2c(=O)[nH]1)c1ccccc1,-1%,-10%,-25%,-1%
Cc1ccccc1SCC(=O)Nc1ccc(N2CCOCC2)cc1,?,17%,19µM*,-27%
CCn1c(C)c(CS(=O)(=O)c2ccccc2)[nH]c1=O,-12%,25µM*,3.4µM*,?
COc1ccccc1-n1c(=O)c2sccc2n(CC(=O)NCCC(C)C)c1=O,20%,nt,nt,nt
COCCNC(=O)Cn1cc(C(=S)N2CCOCC2)c2ccccc21,13%,32µM*,30µM*,-9%
SMILES,ALOX12 inh,Sfp PPTase inh,PLK1 PBD block,VDR inhibitor
Cc1c(C(=O)N(C)Cc2cccc(F)c2)oc2c(Cl)cccc12,-10%,1%,-2%,-4%
C/C(=N\NC(=O)CN(c1ccccc1Br)S(C)(=O)=O)c1cccs1,14%,12%,27µM*,4%
C[C@@H]1CN([C@@H](C)CO)C(=O)c2cc(NC(=O)Nc3ccc4c(c3)OCO4)ccc2O[C@H]1CN(C)S(=O)(=O)c1ccc(F)cc1,-16%,nt,-19%,-8%
O=C(COc1ncnc2sc3c(c12)CCC3)Nc1ccc(S(=O)(=O)N2CCCC2)cc1,-19%,nt,nt,nt
COc1cccc(C(=O)NC2CC3CCCC(C2)N3S(=O)(=O)c2ccccc2)c1 (stereo not given),-14%,10%,?,9%
N#Cc1ccccc1Sc1ccccc1C(=O)OCC(N)=O,0%,?,-11%,-11%
CCCc1nc(SCC(=O)c2ccc(OC)cc2)c2ccccc2n1,-6%,79µM*,-9%,-2%
CC(=O)c1ccc2c(c1)Cc1ccccc1-2,15%,nt,nt,nt

# Compound activity deposited in PubChem BioAssay by National Center for Advancing Translational Sciences (NCATS).
